Measurements published in ChEMBL document CHEMBL3988442, “University of Dundee, Small-Polar-MMV Screening Library” (2021).
Hit rate of the full screen: of about 48,000 compounds, about 13,000 (27%) showed an effect of 50% or more. Some of the results follow.

System: Wolbachia pipientis
Assay: Anti-Wolbachia Cell-Based Screen
Format: functional
Set-up: scale not given: in the data most compounds retested in dose-response had high values
Settings: 5 µM

| SMILES | Percent Effect |
| --- | --- |
| O=C(Cc1ccsc1)N1CCCC2(COCCN(CC3CC3)C2)C1.O=C(O)C(F)(F)F (stereo not given) | -6.273% |
| Cc1cc(C)n(CC2CN(CC(=O)NC3CCCCC3)CCO2)n1 (stereo not given) | 116.8% |
| CNc1cc2c(nn1)CCN(C(=O)c1ccc(-n3nccc3C)cc1)C2 | -6.131% |
| CNc1ncc(-c2ccc(NC(=O)[C@@H]3CCCCN3)cc2)cn1 | 112.9% |
| CC(C)(C)n1ncc(NCC(O)c2ccc(F)c(F)c2)c(Cl)c1=O (stereo not given) | 100.9% |
| CC(C(=O)NC1CCCCC1)N1CCc2[nH]nc(C(F)(F)F)c2C1 (stereo not given) | -5.733% |
| Cc1ncnc(NCc2cc3n(n2)CCCN(S(C)(=O)=O)C3)c1C | 3.244% |
| O=c1[nH]nc(SCC2CCCCO2)n1C1CC1 (stereo not given) | 3.518% |
| NC(=O)CSc1nccc(-c2ccc3c(c2)OCO3)n1 | 94.21% |
| Cc1nn2cccnc2c1C(=O)N1CCCC(Nc2ccccc2)C1 (stereo not given) | -8.048% |
| CC(C)c1nn(C)c(N(C)C)c1CNC1CCN(C2CC2)CC1.Cl | -24.68% |
| NC(=O)C1CN(Cc2c[nH]cn2)CCN(C2CCOCC2)C1 (stereo not given) | -9.995% |
| O=C(Nc1cccc(N2CCN(CC3CC3)CC2)c1)C1CCOC1 (stereo not given) | -7.118% |
| Cc1nc(CN2CCCC(C)(CO)C2)no1 (stereo not given) | 110.1% |
| Cc1nn(CCO)c(C)c1CNC1CCCCc2ccccc21 (stereo not given) | 2.659% |
| Cc1nnc(C2Cc3ccccc3CN2Cc2nc(C3CC3)no2)o1 (stereo not given) | -2.569% |
| COC(=O)N1CCC(Oc2ccc(C(=O)NCCN(C)C)cc2Cl)CC1 | 19.93% |
| Cc1csc(N2CCCN(Cc3ccn(C)c(=O)c3)CC2)n1 | 2.494% |
| Fc1ccccc1CN1CCCC2(CCN(c3ncccn3)CC2)C1.O=C(O)C(F)(F)F | 3.614% |
| Cc1cc(-c2ccnn2C)nc(C2CCCN(S(C)(=O)=O)C2)n1 (stereo not given) | 122.2% |
| Cc1cc(C)c(C(=O)NC2CCN(c3ncccc3C#N)CC2)c(=O)[nH]1 | 4.704% |
| CC(C)c1nnc(NC(=O)CSCc2cc(=O)n3ccccc3n2)s1 | 114.5% |
| CC(C)(C)CC(=O)N1CC[C@H]2CC(=O)N(CCc3c[nH]cn3)CC[C@H]2C1 | -18.99% |
| Cc1nc(CN2CCCN(C(=O)c3ccccn3)CC2)oc1C | 3.458% |
| CC(C(=O)O)N1CCc2onc(-c3ccc(F)c(F)c3)c2C1 (stereo not given) | -3.454% |
